Bioassay records (PubChem BioAssay)
HttQ103 aggreg = mutant huntingtin aggregation inhibition; 1.1% of 220,000 active; AID 1688; Potency, µM (highest dose often 46.1 µM), for the others: at the highest dose activity change, negative = inhibition, hits mostly inhibitors; PC12 HttQ103-GFP aggregates, Acumen cytometry, 40 h; note: potency is the fitted concentration of half-maximal effect; % is set by controls: 0 for no effect and ±100 for the full control effect; nearly all actives have a fitted effect of over 60% in size
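Steps: seed 1500 PC12 HTTQ103-GFP cells/well; add tebufenozide, 100 nM final; add compound titration; add ATPLite reagent; quantify GFP aggregates by laser scanning cytometry.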
ALDH1A1 block = inhibitors of human aldehyde dehydrogenase 1A1 | P00352 | Purified ALDH1A1, NADH fluorescence, propionaldehyde substrate | Potency, µM (series often up to 75.3 µM), for the others: at the top dose activity, negative = inhibition, hits mostly inhibitors | 7.3% of 220,000 active | AID 1030; active = well fitted inhibition curve with a large enough effect, not every such curve was filed as active; inconclusive = small, poorly fitted or top-dose-only effect, or another doubt; inactive = no such curve, though single readings can be large or run the other way;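 note: potency is the fitted concentration of half-maximal effect; plate controls were no enzyme wells and a reference inhibitor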
HTT ATP protect = protects HTT-Q103 PC12 cells, measured by ATP | PC12 HTT-Q103 induced, cytoprotection, ATP luminescence, 40 h | Potency, µM (titrated, usually from 56.4 µM), inactives show cytoprotection (ATP increase), hits mostly activators | 0.14% of 230,000 active | AID 1471; note: potency is the fitted concentration of half-maximal effect; % of control where 0% means no effect; nearly all actives have a fitted effect of over 45% in size
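Stable PC12 Q103-GFP cells in serum-supplemented, phenol red-free DMEM; induction by tebufenozide at 100 nM final; compound dose series; cell viability quantified luminescently from ATP.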
IMPase inh = IMPase inhibition in cells. P97697. CHO-M1 cells, IP1 accumulation, HTRF TR-FRET ratio. inhibition (IP1 accumulation), % at 46.1 µM. 120,000 tested, under 10 active; active = well fitted curve in the direction sought with a large enough effect in the signal ratio, not every such curve was filed as active; inconclusive = small, poorly fitted or top-dose-only effect, or a change in a side signal; inactive = no such curve, though single readings can be large or run the other way; the % refers to the signal ratio;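 note: cells stimulated with carbachol in lithium chloride buffer; plate controls were DMSO basal wells for no effect and reference inhibitor wells for full effect; higher means more IMPase inhibition seen as more IP1 and lower FRET ratio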
Target sequence (P97697 whole entry, looked up): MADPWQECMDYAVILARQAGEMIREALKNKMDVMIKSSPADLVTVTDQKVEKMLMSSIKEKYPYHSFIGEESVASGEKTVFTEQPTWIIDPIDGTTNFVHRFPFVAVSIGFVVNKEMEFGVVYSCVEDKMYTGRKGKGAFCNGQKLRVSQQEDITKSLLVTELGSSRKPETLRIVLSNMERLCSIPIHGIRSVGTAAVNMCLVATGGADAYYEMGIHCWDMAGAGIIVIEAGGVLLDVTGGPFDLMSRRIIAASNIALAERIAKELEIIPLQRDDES
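Seeded CHO-M1 cells were dosed with compound at up to 46 uM, stimulated with carbachol for 30 min, then lysed in IP-One detection reagents. Higher IP1 lowers the TR-FRET signal.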
IMPase Li cell = cell-permeable IMPase inhibitors with lithium potentiation; Potency, µM (highest dose often 59.4 µM), inactives show top-dose activity, negative = IMPase inhibition, most hits filed as inhibitors; 0.35% of 210,000 active; AID 1457; CHO-M1 cells, IP1 TR-FRET (IP-One), carbachol + lithium;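 note: IP1 builds up when IMPase is blocked and the TR-FRET signal falls; potency is the fitted concentration of half-maximal effect; plate controls were basal vehicle for no effect and high inhibitor control for full effect; nearly all actives have a fitted effect of over 50% in size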
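CHO cells stably expressing M1 receptor (2000/well, cultured 16–30 h) treated 30 min at 37C with compound plus low lithium. Cytosolic IP1 by TR-FRET (665/620 ratio and 620 channel) after 10 min lysis; AC50 by Hill fit.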
HPGD block = inhibitors of human 15-hydroxyprostaglandin dehydrogenase (HPGD). P15428. purified HPGD, NADH fluorescence kinetic, PGE2 substrate. Potency, µM, for the others: top-dose activity change, negative = inhibition, hits mostly inhibitors. 4.3% of 150,000 active. AID 894; active = well fitted inhibition curve with a large enough effect, not every such curve was filed as active; inconclusive = small, poorly fitted or top-dose-only effect, or another doubt; inactive = no such curve, though single readings can be large or run the other way; note: potency is the fitted concentration of half-maximal effect; % is set by controls: 0 for no effect and ±100 for the full control effect
Target sequence (P15428 whole entry, looked up): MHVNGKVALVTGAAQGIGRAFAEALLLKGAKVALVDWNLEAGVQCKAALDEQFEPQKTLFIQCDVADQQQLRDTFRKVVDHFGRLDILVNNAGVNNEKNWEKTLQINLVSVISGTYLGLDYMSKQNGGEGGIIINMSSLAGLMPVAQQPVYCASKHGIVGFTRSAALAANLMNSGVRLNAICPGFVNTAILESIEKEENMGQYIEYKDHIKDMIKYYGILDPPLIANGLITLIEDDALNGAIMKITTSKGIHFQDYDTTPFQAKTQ
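NADH formation kinetics: reaction with 30 uM PGE2 and 1 mM NAD+ (final), 20 nM enzyme, Tris-HCl pH 8 with Tween 20, after 15 min compound preincubation at room temperature. Fluorescence change, last versus first of five reads.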
Active calls of the source: *; u = inconclusive; x = not tested or not shown; [ ] = another dose, or the depositor's remark. The list is not random: actives were taken first. Their share in the collection is about 9.4%. Unless noted, calls come from the whole dose curve; as a rule, active = well fitted curve in the direction sought with a large enough effect; inconclusive = small, poorly fitted or top-dose-only effect, or another doubt; inactive = no such curve, though single readings can be large; an effect the other way counts as inactive or inconclusive.

SMILES | HttQ103 aggreg | ALDH1A1 block | HTT ATP protect | IMPase inh | IMPase Li cell | HPGD block
CC(C)c1ccccc1-n1cc[nH]c1=S | 22% | 10µM* | 12%[10 µM] | x | -1% | x
COc1ccc(CCNC(=O)CCCn2c(SCC#N)nc3ccccc3c2=O)cc1OC | -5% | -6% | -6% | 2 | 9%[38.3 µM] | -6%
O=C(Cc1c(Cl)cccc1Cl)OCC(=O)N1CCN(C(=O)c2ccco2)CC1 | 8% | 32µM* | -8% | x | -1% | x
Cc1ccc(C(=O)N2CCSCC2)cc1 | 14%[9.22 µM] | 0% | u | -4 | 29%[38.3 µM] | 0.28µM*
Cc1ccccc1-n1c(Cc2cccs2)n[nH]c1=S | -1% | u | -9% | 3 | -11%[38.3 µM] | u
S=c1[nH]nc(-c2ccco2)n1/N=C/C=C/c1ccccc1 | 7% | u | -27% | 3 | 10%[38.3 µM] | 14µM*
COc1ccc(CNc2nc(-c3ccc(N(C)C)cc3)nc3ccccc23)c(OC)c1 | x | u | -105% | x | -10% | x
Cc1ccc(CO)cc1 | x | -1% | -3% | x | -1% | -16%
O=[N+]([O-])c1ccc(O)c(/C=N/n2c(CO)nc3ccccc32)c1 | -13%[9.22 µM] | 3.2µM* | 11%[10 µM] | x | x | x
C=CCC1(c2ccccc2)Oc2ccc(C)cc2-c2nc3cc(Cl)c(Cl)cc3nc21 (centres undefined) | x | -1%[13.5 µM] | 10%[10 µM] | x | x | x
O=C(c1ccc(O)cc1)c1ccc(C(=O)c2ccc(O)cc2)cc1 | u | 3% | 24%[10 µM] | 6 | 5%[38.3 µM] | 22µM*
CCCSc1nc2sc3c(c2c(=O)n1-c1ccccc1)CCC(C)C3 (centres undefined) | x | x | x | -1 | x | x
O=C(NCCCCCCNC(=O)ON=C1CCCCC1)ON=C1CCCCC1 | x | -11% | u | x | 0% | -22%
O=C(NCc1cccs1)C(=O)NCC1OCCCN1S(=O)(=O)c1cccs1 (centres undefined) | 17% | 14µM* | -32% | x | 1% | x
COc1ccc(NC(=O)CC(c2ccc(F)cc2)c2ccc(OC(C)C)cc2)cc1 (centres undefined) | -11% | 0.2µM* | -14%[10 µM] | x | 7% | -4%
Cc1ccc(N(CC(=O)Nc2ccc(-c3nc4ccc(C)cc4s3)cc2)S(C)(=O)=O)cc1 | u | u | -52% | 5 | 13µM* | u
NC(N)=NCCCC(NC(=O)C(N)Cc1ccc(O)cc1)C(=O)O (centres undefined) | x | -9% | -23% | x | 1% | -17%
Cc1ccccc1N=Nc1ccc(O)c2ncccc12 | 2.5µM* | 12% | -50%[10 µM] | x | -5% | -5%
O=C(CNc1ccc(F)cc1)c1ccccc1 | 3%[9.22 µM] | 13µM* | -12% | x | 5% | x
CCC(c1nnnn1Cc1ccco1)N(Cc1ccccc1OC)Cc1cc2cc(C)ccc2[nH]c1=O (centres undefined) | 29% | u | -14%[10 µM] | 3 | 1%[38.3 µM] | -14%
Cc1ccc2nc(SCC(=O)NCc3ccco3)[nH]c2c1 | -8% | 9% | 6% | -3 | 15%[38.3 µM] | -14%
CC(/C=N/NC(=O)Cn1cnc2c1c(=O)n(C)c(=O)n2C)=C\c1ccco1 | -1%[9.22 µM] | 22µM* | -2%[10 µM] | x | x | x
CCOC(=O)c1sc(NC(=O)CCN2CCCCCC2)c(C(=O)OCC)c1C | 31% | 2.5µM* | -59% | x | 14% | x
COc1cc(CN2CCN(c3cccc(C)c3C)CC2)cc(OC)c1O | 21% | -9% | -10% | 0 | -1%[38.3 µM] | -9%
CNS(=O)(=O)c1cccc(C(=O)OCc2cc(C(C)=O)ccc2OC)c1 | 9% | u | -48% | x | 11% | x
SMILES | HttQ103 aggreg | ALDH1A1 block | HTT ATP protect | IMPase inh | IMPase Li cell | HPGD block
CCOC(=O)c1ccc2nc(Nc3nc4ccc(F)cc4s3)sc2c1 | 27% | u | x | x | -3% | u
CN1C(=O)/C(=C/c2ccccc2Cl)Sc2ccc(C(=O)NCc3cccnc3)cc21 | u | u | -38% | x | 6% | x
Cn1c2c(c(=O)n(C)c1=O)C(c1cccc(O)c1)CC(=O)N2 (centres undefined) | x | x | x | -12 | x | x
CCc1ccccc1NC(=O)N[C@H](C(=O)O)C(C)CC (some centres undefined) | -6%[9.22 µM] | -5% | 3% | -7 | 19%[38.3 µM] | -4%
COc1cccc(Cn2c(NCc3ccc(C)cc3)nc3c2c(=O)n(C)c(=O)n3C)c1 | x | x | x | 0 | x | x
CCN(CC)S(=O)(=O)c1ccc(S(=O)(=O)Nc2ccc(C(=O)N3CCCC3)cc2)cc1 | 4% | 0.63µM* | -3%[10 µM] | 5 | 21%[38.3 µM] | -10%
c1ccc(CCNc2c3c(nc4ncnn24)CCC3)cc1 | -15% | 3.5µM* | -37% | -4 | -6%[38.3 µM] | 18µM*
CC(C)(C)c1ccc(S(=O)(=O)Nc2cccc(C3OCCCO3)c2)cc1 | -18% | 25µM* | 32%[10 µM] | x | 5% | -5%
CCCCNc1c2c3c(cccc3n(C)c1=O)C(=O)c1ccccc1-2 | u | 1% | 10%[10 µM] | u | 6% | -2%
CCCCCCCCCC(=O)NNC(=O)c1c(O)c2ccccc2n(CCC)c1=O | -22%[9.22 µM] | 5% | -14%[10 µM] | x | -6% | x
CN(Cc1cc(Br)cc(Br)c1N)C1CCCCC1 | u | 2% | -60% | x | 8% | -10%
O=C(CSc1nc2ccccc2c(=O)[nH]1)N1CCCCC1 | 1% | u | -18% | 9 | 6%[38.3 µM] | 16µM*
